# Laboratory results as given in PubChem BioAssay (NCATS).
# Records with an inconclusive call do not appear. A number with no mark means an inactive call. Active and inactive are the calls of the source. Calls follow the shape of the dose curve; as a rule, active = well fitted activation curve with a large enough effect; inconclusive = small, poorly fitted or top-dose-only effect; inactive = no such curve, though single readings can be large or run the other way.
# Molecular target: Cellular tumor antigen p53 (Homo sapiens) (UniProt P04637)
# Test: Primary qHTS for small molecule compounds that upregulate eGFP-tagged delta133p53alpha (in N-terminal) cells. (AID 2060322); also: nearly all actives have a fitted effect of over 75% in size;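 as to activation: series mostly up to about 56 µM; 0% = DMSO vehicle and 100% = reference activator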
# Settings: NCI-H358 eGFP-delta133p53alpha fluorescence, 24 h; activation: stronger effect = higher value
# How it was run: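 NCI-H358 cells pre-induced 24 h with 10 ng/ml doxycycline to express N-terminal eGFP-delta133p53alpha, then dosed 24 h at 37C without doxycycline; fixed, Hoechst-stained, GFP intensity by laser scanning cytometry, normalized to DMSO (0%) and 57.5 uM 5-azacytidine (100%).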
# Potency is read from the fitted curve at half-maximal effect.
# Chain of Cellular tumor antigen p53 (Homo sapiens) (P04637 whole entry, looked up): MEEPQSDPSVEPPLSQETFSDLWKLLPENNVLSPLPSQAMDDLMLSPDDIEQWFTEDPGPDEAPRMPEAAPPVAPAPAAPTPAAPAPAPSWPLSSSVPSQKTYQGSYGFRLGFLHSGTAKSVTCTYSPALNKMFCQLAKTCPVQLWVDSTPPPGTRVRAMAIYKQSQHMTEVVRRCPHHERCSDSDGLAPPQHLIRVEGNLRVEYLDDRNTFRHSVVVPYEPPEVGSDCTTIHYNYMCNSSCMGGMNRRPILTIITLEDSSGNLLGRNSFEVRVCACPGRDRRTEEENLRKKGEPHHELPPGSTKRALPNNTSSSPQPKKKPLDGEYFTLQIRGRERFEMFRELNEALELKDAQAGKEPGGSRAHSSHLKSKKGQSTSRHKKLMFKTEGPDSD
Compound,activation,Potency
O=C(O)CCc1cccc(O)c1O[C@@H]1O[C@H](CO)[C@@H](O)[C@H](O)[C@H]1O,0%,
COC(=O)CC[C@@H](C)C1CCC2C3CCC4C[C@H](OC(C)=O)CCC4(C)C3C[C@H](O)C21C (some centres undefined),3.67%,
O=S(=O)(c1ccc(S(=O)(=O)n2cnc3ccccc32)cc1)N1CCCCCC1,0.333%,
COC(=O)[C@@]1(O)C=CC[C@@H]2[C@@]3(C)C[C@@H](c4ccoc4)OC(=O)[C@H]3CC[C@]21C,7.14%,
COc1cccc(Cn2ncc3c4sc(S(C)=O)cc4n(C)c3c2=O)c1 (centres undefined),7.67%,
CC1(C(=O)O)CCCC2(C)C3=CCC4CC3(CCC12)CC4CO (centres undefined),3.82%,
CN1CCc2cc(Cl)c(O)cc2[C@@H](c2cccc3c2OCC3)C1,-1.67%,
COc1cc2ncnc(Nc3ccc(F)c(Cl)c3)c2cc1O,25.7%,
CC(/C=C/[C@]1(O)[C@@]2(C)CO[C@@]1(C)C[C@@H](O)C2)=C\C(=O)O[C@@H]1O[C@H](CO)[C@@H](O)[C@H](O)[C@H]1O,-16.8%,
COC(=O)C[C@H]1C(C)(C)[C@H](OC(=O)c2ccccc2)C2CC3=C4CC(=O)O[C@@H](c5ccoc5)[C@]4(C)CCC3[C@@]1(C)C2=O (some centres undefined),-5.34%,
CCOc1cccc(NC(=O)c2ccc(N3CCCC3)c(C(F)(F)F)c2)c1,5.67%,
C=CC1(C)C=C2C(=O)CC3C(C)(C)CCCC3(C(=O)O)C2(O)CC1 (centres undefined),-15.3%,
C[C@H]1[C@H](C)CC[C@]2(C(=O)O)CC[C@]3(C(=O)O)C(=CCC4[C@@]5(C)CC[C@H](O[C@@H]6O[C@@H](C)[C@H](O)[C@@H](O)[C@H]6O)C(C)(C)C5CC[C@]43C)[C@H]12 (some centres undefined),-4.58%,
CC1(C)CC2C3=CCC4C5(C)CCC(OC6OC(C(=O)O)C(O)C(O)C6OC6OC(CO)C(O)C(O)C6OC6OC(CO)C(O)C(O)C6O)C(C)(CO)C5CCC4(C)C3(C)CCC2(C)C(OC2OCC(O)C(OC3OC(CO)C(O)C(O)C3O)C2O)C1O (centres undefined),-18.3%,
CCNc1nc(Nc2cc(F)c(C(=O)N3CCOCC3)cc2OC)ncc1C(F)(F)F,10.7%,
C=C1C(O)C(OC(=O)c2ccccc2)C2C(C)(C(=O)O)CCCC2(C)C1CC/C(C)=C\CO (centres undefined),11.5%,
C[C@]12C=C[C@@]3(CCC4[C@](C)(CO)CCC[C@@]4(C)C3CC1)C2 (some centres undefined),-5.36%,
CC(C)CCC[C@@H](C)[C@H]1CC[C@H]2[C@@H]3CC(=O)[C@H]4C[C@@H](O)CC[C@]4(C)[C@H]3CC[C@]12C,-7%,
C=C1C(=O)O[C@@H]2/C=C(\C)C(=O)/C=C/[C@](C)(O)C[C@@H](OC(=O)C(C)C)[C@@H]12,,2.95 µM (active)
CCc1nn(CCO)c(CC)c1Oc1cc(C#N)cc(C#N)c1,11.9%,
CC1(C)CCC2(C(=O)OC3OC(COC4OC(CO)C(O)C(O)C4O)C(O)C(O)C3O)CCC3(C)C(=CCC4C5(C)CCC(O)C(C)(C(=O)O)C5CCC43C)C2C1O (centres undefined),5.34%,
C=C(C)[C@@H]1CC[C@](C)(O)[C@@H](OC(=O)c2ccccc2)C1,-15.2%,
COC1CC(=O)C23C(=O)NC(Cc4c[nH]c5ccccc45)C2C(C)C2(C)OC2C3/C=C/CC(C)CC1O (centres undefined),,13.1 µM (active)
C[C@@H]1C(=O)O[C@H](C)[C@H]1CC(=O)[C@](C)(O)[C@H]1CC[C@@]2(O)C3=CC(=O)[C@@H]4C[C@@H](O)[C@@H](O)C[C@]4(C)C3CC[C@]12C (some centres undefined),-6.11%,
